{"source": "PubChem BioAssay (NCATS)", "key": {"[1]": {"target": "Rap guanine nucleotide exchange factor 4 (Homo sapiens) (UniProt Q8WZA2)", "sequence (Q8WZA2 whole entry, looked up)": "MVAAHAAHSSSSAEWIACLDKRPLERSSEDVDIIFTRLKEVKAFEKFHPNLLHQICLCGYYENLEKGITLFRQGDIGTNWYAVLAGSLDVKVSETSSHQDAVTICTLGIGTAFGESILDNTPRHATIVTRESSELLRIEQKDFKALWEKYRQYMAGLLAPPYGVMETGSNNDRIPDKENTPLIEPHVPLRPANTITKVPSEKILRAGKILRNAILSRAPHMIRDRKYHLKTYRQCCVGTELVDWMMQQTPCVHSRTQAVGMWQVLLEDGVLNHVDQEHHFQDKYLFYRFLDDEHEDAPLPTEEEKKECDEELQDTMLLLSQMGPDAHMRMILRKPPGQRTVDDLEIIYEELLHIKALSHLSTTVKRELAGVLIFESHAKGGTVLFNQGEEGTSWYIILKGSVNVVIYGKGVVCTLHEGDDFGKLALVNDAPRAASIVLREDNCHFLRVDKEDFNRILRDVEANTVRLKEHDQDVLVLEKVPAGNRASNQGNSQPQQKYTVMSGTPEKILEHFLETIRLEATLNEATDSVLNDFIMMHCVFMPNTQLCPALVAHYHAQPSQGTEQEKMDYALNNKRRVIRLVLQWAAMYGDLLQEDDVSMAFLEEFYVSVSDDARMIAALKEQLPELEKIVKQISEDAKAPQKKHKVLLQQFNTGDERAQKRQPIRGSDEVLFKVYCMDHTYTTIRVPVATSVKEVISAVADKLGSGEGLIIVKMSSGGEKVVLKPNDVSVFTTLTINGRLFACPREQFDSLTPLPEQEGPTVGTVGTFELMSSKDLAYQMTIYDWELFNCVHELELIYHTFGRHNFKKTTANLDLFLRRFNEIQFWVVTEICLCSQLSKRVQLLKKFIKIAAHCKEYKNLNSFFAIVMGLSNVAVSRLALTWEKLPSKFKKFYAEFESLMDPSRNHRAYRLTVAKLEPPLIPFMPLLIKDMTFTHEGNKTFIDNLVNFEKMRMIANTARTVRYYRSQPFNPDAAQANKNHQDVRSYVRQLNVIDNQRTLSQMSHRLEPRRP", "experiment": "Confirmatory qHTS for antagonist of cAMP-regulated guanine nucleotide exchange factor 4 (EPAC2) (AID 1645885); also: nearly all actives have a fitted effect of over 25% in size"}, "[2]": {"target": "Endonuclease 4 (Escherichia coli (strain K12)) (UniProt P0A6C1)", "experiment": "Counterscreen for APE1 Inhibitors: qHTS Validation Assay for Inhibitors of Endonuclease IV (AID 1708)", "in_short": "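Cleavage of a quenched abasic-site DNA duplex (50 nM, 5'-TAMRA, 3'-BHQ-2) by 2 nM enzyme is followed as fluorescence increase. Compounds are preincubated with enzyme 15 min at room temperature before substrate addition.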"}, "[3]": {"experiment": "qHTS for differential inhibitors of proliferation of Plasmodium falciparum line D10 (AID 1877);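 also: parasites grown with compound for 72 h before DNA staining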; also: potency is read from the fitted curve at half-maximal effect"}, "[4]": {"target": "ATP-dependent DNA helicase Q1 (Homo sapiens) (UniProt P46063)", "sequence (P46063 whole entry, looked up)": "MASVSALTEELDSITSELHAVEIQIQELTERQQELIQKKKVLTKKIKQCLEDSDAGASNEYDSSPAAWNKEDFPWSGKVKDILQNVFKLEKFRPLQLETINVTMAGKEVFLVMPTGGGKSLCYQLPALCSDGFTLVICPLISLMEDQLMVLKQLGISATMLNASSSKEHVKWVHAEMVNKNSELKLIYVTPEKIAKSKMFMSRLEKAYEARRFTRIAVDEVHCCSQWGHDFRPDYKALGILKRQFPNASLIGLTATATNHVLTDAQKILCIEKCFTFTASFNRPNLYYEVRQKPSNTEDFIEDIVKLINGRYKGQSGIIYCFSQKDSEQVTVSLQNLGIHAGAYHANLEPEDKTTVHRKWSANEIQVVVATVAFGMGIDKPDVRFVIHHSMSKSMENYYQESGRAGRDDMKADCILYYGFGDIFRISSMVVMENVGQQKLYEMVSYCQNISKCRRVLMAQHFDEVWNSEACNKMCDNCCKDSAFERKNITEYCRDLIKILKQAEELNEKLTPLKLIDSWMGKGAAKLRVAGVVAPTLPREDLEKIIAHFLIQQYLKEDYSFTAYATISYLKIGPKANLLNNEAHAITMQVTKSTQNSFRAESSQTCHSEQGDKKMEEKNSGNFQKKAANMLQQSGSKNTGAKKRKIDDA", "experiment": "qHTS Validation Assay for Inhibitors of RecQ-Like Dna Helicase 1 (RECQ1) (AID 2353)", "in_short": "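50 nM RECQ1T1 preincubated 15 min with compound in Tris pH 8.0 buffer with MgCl2, DTT, Tween-20 and 2.5 ug/ml poly(dI-dC); started with 200 nM TAMRA/BHQ-2 forked duplex and 2 mM ATP. Unwinding read as fluorescence (525/598 nm), two reads 2 h apart.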"}, "[5]": {"target": "Thyrotropin receptor (Homo sapiens) (UniProt P16473)", "sequence (P16473 whole entry, looked up)": "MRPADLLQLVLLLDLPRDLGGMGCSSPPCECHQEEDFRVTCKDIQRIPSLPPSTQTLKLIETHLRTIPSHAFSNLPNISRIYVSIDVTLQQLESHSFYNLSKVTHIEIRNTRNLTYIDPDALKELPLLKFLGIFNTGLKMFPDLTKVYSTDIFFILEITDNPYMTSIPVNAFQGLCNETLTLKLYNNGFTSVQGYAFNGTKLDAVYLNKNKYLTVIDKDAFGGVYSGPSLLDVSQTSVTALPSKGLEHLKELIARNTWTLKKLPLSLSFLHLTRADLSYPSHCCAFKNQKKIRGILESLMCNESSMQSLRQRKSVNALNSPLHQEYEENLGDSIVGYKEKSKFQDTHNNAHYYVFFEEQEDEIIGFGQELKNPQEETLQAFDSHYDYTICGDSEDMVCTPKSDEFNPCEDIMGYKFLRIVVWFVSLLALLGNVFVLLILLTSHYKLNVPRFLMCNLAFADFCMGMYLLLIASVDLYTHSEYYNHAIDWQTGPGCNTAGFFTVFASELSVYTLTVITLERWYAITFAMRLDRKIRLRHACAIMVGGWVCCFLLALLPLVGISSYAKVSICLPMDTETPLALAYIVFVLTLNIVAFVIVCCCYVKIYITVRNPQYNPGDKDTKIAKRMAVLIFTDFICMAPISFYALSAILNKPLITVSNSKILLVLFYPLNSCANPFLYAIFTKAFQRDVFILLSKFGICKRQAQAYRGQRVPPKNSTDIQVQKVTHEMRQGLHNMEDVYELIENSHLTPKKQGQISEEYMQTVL", "experiment": "qHTS Assay for Antagonists of the Thyroid Stimulating Hormone Receptor (AID 488980); also: series mostly up to about 58 µM", "in_short": "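Inhibition of TSH-stimulated cAMP accumulation was quantified by homogeneous time-resolved FRET in TSHR-transfected HEK293 cells. Agonist: TSH, 4 nM final (EC80).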"}, "[6]": {"experiment": "Cell Viability - Hek293 (AID 427;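 active = compounds whose dose-response curve shows a full or clear partial loss of cell viability, called from curve shape rather than a numeric limit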; also: potency is read from the fitted curve at half-maximal effect)", "conditions": "qHTS", "in_short": "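AC50 values derive from Hill-modelled concentration-response of ATP-based luminescence, normalized between DMSO-only and 100 uM tamoxifen controls. Cells were exposed in complete culture medium for 40 hr at 37 °C before detection.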"}, "[7]": {"experiment": "Cellular Toxicity (caspase-3) NIH 3T3 (AID 666)", "in_short": "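Concentration-response qHTS in NIH 3T3 mouse fibroblasts scores caspase-3/7 activation as rising luminescence after 16 hr compound exposure. Signals are scaled between DMSO-only and 100 uM tamoxifen.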"}, "[8]": {"experiment": "Cell Viability - LYMP2-024 (AID 988); also: nearly all actives have a fitted effect of over 60% in size", "in_short": "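Acute toxicity is measured as concentration-dependent loss of intracellular ATP in a human lymphoblastoid line treated 24 hours at 37 C. Luciferase luminescence quantifies ATP; AC50 values come from standard Hill-equation modelling.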"}, "[9]": {"experiment": "Cell Viability - LYMP1-002 - Assay at 24 hr (AID 993)", "in_short": "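qHTS, LYMP1-002 lymphoblastoid, 24 h cpd, 37 C, CellTiter-Glo ATP luminescence; AC50 via Hill eq.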"}, "[10]": {"target": "Peroxisome proliferator-activated receptor gamma (Homo sapiens) (UniProt P37231)", "sequence (P37231 whole entry, looked up)": "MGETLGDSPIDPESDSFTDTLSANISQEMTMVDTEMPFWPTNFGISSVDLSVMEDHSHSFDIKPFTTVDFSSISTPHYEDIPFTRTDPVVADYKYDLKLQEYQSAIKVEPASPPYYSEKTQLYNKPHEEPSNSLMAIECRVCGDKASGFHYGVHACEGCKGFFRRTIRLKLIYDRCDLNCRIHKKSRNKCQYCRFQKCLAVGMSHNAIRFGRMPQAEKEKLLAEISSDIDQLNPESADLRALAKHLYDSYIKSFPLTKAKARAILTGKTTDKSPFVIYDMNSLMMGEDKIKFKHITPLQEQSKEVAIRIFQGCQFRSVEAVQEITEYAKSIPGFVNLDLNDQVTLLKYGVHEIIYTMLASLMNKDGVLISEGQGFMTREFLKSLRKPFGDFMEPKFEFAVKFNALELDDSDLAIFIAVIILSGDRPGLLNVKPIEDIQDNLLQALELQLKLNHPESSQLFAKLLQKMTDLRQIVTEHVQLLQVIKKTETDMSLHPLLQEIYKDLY", "experiment": "qHTS assay for small molecule agonists of peroxisome proliferator-activated receptor gamma signaling (AID 588536; active = well fitted curve in the direction sought with a large enough effect in the signal ratio, with a control signal flat, not every such curve was filed as active; the % refers to the signal ratio)", "in_short": "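HEK293 UAS-bla reporter line, 1% charcoal/dextran FBS; titration, 16 h, 37 C; CCF4 loading 2 h RT; fluorescence 460/530 nm. Normalized to rosiglitazone 2 uM = 100%, DMSO = 0%.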"}, "[11]": {"target": "Thyroid hormone receptor beta (Homo sapiens) (UniProt P10828)", "sequence (P10828 whole entry, looked up)": "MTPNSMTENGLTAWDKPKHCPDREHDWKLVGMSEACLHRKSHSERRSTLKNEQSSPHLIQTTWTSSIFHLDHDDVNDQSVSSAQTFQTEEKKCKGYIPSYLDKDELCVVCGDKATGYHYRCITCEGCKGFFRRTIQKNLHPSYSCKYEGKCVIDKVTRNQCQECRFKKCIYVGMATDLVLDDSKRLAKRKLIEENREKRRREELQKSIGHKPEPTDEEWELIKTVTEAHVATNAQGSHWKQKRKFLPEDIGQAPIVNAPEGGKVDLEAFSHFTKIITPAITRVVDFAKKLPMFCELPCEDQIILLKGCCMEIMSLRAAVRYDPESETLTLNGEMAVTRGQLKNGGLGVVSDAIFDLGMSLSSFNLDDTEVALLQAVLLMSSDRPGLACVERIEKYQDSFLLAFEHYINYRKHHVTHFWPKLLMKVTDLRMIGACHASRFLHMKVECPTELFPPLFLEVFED", "experiment": "qHTS assay for small molecule agonists of thyroid hormone receptor beta signaling (AID 588545; calls by dose curve)", "in_short": "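Agonist-mode beta-lactamase reporter assay, HEK 293 cells, 2% charcoal/dextran FBS; cells plated 4 hrs, compound 18 hrs at 37 C, CCF4 2 hrs RT. Normalized to 10 nM T3 (100%) and DMSO (0%); Hill fit gives EC50, efficacy.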"}, "[12]": {"target": "Tumor necrosis factor (Homo sapiens) (UniProt P01375)", "sequence (P01375 whole entry, looked up)": "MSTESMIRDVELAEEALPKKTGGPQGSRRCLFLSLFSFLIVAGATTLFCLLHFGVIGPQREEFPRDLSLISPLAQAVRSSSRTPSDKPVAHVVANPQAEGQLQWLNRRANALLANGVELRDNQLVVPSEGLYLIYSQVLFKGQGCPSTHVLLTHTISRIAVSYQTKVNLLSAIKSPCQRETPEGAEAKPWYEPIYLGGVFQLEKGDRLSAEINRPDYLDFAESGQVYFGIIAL", "experiment": "qHTS assay to identify small molecules that stimulate Tumor Necrosis Factor-alpha (TNF-alpha) secretion (AID 651757; active = well fitted curve in the direction sought with a large enough effect in the signal ratio; the % refers to the signal ratio)", "in_short": "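Secreted TNF-alpha from compound-treated THP-1 cells (17 hrs, 37 C) was quantified with a homogeneous time-resolved fluorescence antibody assay.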"}, "[13]": {"target": "Nuclear receptor ROR-gamma (Homo sapiens) (UniProt P51449)", "sequence (P51449 whole entry, looked up)": "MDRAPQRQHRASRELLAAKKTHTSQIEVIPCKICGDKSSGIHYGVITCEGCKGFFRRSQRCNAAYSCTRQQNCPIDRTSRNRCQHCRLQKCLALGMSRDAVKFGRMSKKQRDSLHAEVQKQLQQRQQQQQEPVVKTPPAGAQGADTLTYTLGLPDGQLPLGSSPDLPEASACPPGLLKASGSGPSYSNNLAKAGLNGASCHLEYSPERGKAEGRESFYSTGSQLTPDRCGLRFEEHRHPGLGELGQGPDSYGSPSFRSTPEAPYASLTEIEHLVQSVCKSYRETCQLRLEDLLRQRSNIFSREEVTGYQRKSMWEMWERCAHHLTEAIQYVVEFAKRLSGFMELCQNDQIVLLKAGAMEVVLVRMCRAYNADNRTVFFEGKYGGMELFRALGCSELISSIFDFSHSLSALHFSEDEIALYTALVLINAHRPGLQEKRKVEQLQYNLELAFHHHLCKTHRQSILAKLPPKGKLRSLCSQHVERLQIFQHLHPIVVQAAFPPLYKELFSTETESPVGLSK", "experiment": "qHTS assay for small molecule antagonists of the retinoid-related orphan receptor gamma (ROR-gamma) signaling pathway (AID 651802); also: potency is read from the fitted curve at half-maximal effect; nearly all actives have a fitted effect of over 60% in size", "in_short": "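Antagonism is scored as a fall in luminescence from a RORE-luciferase reporter in CHO cells expressing ROR under a TET-inducible promoter, measured 16hr after doxycycline induction in the presence of compound.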"}, "[14]": {"experiment": "Quantitative high throughput screen for delayed death inhibitors of the malarial parasite plastid, 96 hour incubation (AID 488745); also: nearly all actives have a fitted effect of over 70% in size; also: potency is read from the fitted curve at half-maximal effect;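 as to activity change, negative = inhibition: luciferase-expressing P. falciparum in erythrocytes at 2% hematocrit and 0.1% parasitemia; series mostly up to about 29 µM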", "in_short": "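Growth of reporter-bearing P. falciparum in red cells is measured after 96 h with compound, covering two erythrocytic cycles. Luminescence from the integrated luciferase serves as the growth signal.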"}}, "note": "“And” between values parts separate entries of the source, which are not always exact repeats. Equal entries are not always repeated. Values without a mark were called inactive. Records with an inconclusive call do not appear. Entries that show only a call come without a potency. The source made the active and inactive calls. Unless noted, calls follow the shape of the dose curve; as a rule, active = well fitted curve in the direction sought with a large enough effect; inconclusive = small, poorly fitted or top-dose-only effect, or another doubt; inactive = no such curve, though single readings can be large; an effect the other way counts as inactive or inconclusive."}
{"smiles": "CCOC(=O)c1[nH]c2ccc(OC)cc2c1C(SCC(=O)O)c1ccc(C(F)(F)F)cc1", "note": "(configuration not stated)", "values": [{"measurement": "activity change, negative = inhibition", "setting": "[1]", "result": "-9.73% [at 12.7 µM]"}]}
{"smiles": "Nc1ccc(Cl)cc1C(=O)c1ccccc1Cl", "values": [{"measurement": "activity change, negative = inhibition", "setting": "[1]", "result": "-22.9% [at 12.7 µM]"}]}
{"smiles": "Oc1cc2c(cc1O)[C@H]1c3ccccc3CNC1CC2", "note": "(some centres not stated)", "values": [{"measurement": "Potency", "setting": "[2]", "result": "inactive"}, {"measurement": "Potency", "setting": "[3]", "result": "11.2 µM (active)"}, {"measurement": "outcome", "setting": "[4]", "result": "inactive"}, {"measurement": "outcome", "setting": "[5]", "result": "inactive"}]}
{"smiles": "C[C@H]1CCCC(=O)CCC/C=C/c2cc(O)cc(O)c2C(=O)O1", "values": [{"measurement": "Potency", "setting": "[6]", "result": "31.1 µM (active) and 40.2 µM (active)"}, {"measurement": "outcome", "setting": "[7]", "result": "inactive"}, {"measurement": "Potency", "setting": "[8]", "result": "inactive"}, {"measurement": "Potency", "setting": "[9]", "result": "inactive"}, {"measurement": "outcome", "setting": "[10]", "result": "inactive"}, {"measurement": "outcome", "setting": "[11]", "result": "inactive"}, {"measurement": "outcome", "setting": "[12]", "result": "inactive"}, {"measurement": "Potency", "setting": "[13]", "result": "42.2 µM (active)"}]}
{"smiles": "C[C@]12C=CC(=O)C=C1CCC1C2=CC[C@]2(C)[C@@H](C(=O)CN3CCN(c4cc(N5CCCC5)nc(N5CCCC5)n4)CC3)CC[C@@H]12", "note": "(some centres not stated)", "values": [{"measurement": "Potency", "setting": "[3]", "result": "1.58 µM (active)"}]}
{"smiles": "FC(F)(F)c1cccc(C2NCc3ccccc3-n3cccc32)c1", "note": "(configuration not stated)", "values": [{"measurement": "activity change, negative = inhibition", "setting": "[1]", "result": "2.28% [at 12.7 µM]"}]}
{"smiles": "C/C=C(/C)C(=O)O[C@H]1C(C)=C2C([C@@H]1OC(=O)CCCCCCC)[C@@](C)(OC(C)=O)C[C@@H](OC(=O)CCC)[C@@]1(O)[C@H]2OC(=O)[C@@]1(C)O", "note": "(some centres not stated)", "values": [{"measurement": "Potency", "setting": "[2]", "result": "inactive"}, {"measurement": "Potency", "setting": "[3]", "result": "10 µM (active)"}, {"measurement": "outcome", "setting": "[4]", "result": "inactive"}, {"measurement": "Potency", "setting": "[14]", "result": "4.15 µM (active)"}, {"measurement": "outcome", "setting": "[5]", "result": "inactive"}]}
{"smiles": "Cc1cccc(CN2C(=O)CN=C(c3ccccc3)c3cc(Cl)ccc32)c1", "values": [{"measurement": "outcome", "setting": "[1]", "result": "inactive [at 12.7 µM]"}]}
{"smiles": "Cc1cc(/C=C2/C(=O)NC(=O)N(Cc3ccco3)C2=O)c(C)n1-c1ccccc1", "values": [{"measurement": "Potency", "setting": "[1]", "result": "inactive"}]}
{"smiles": "C[C@]12CC[C@H](OS(=O)(=O)O)CC1=CCC1C2CC[C@]2(C)C(=O)CC[C@@H]12", "note": "(some centres not stated)", "values": [{"measurement": "Potency", "setting": "[3]", "result": "inactive"}, {"measurement": "outcome", "setting": "[4]", "result": "inactive"}, {"measurement": "Potency", "setting": "[14]", "result": "inactive"}, {"measurement": "outcome", "setting": "[5]", "result": "inactive"}]}
